# Source: PubChem BioAssay (National Center for Advancing Translational Sciences (NCATS))
# Only some compounds are listed: those with a hit (about 2.1% of all), similar ones and a draw of the others.
# TDP43 rescue: TDP-43 toxicity inhibition in yeast | TDP-43 expressing yeast growth rescue, BacTiter-Glo, 24 h | actives 1.8% (n = 410,000) | Potency, µM (series often up to 46.1 µM), without a hit: at the highest dose growth rescue (activation), most hits filed as activators | AID 652104; further: % of control where 0% means no effect; nearly all actives have a fitted effect of over 50% in size
#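 Yeast cells expressing TDP-43 under galactose induction are exposed to compounds for 24 hr at 30 deg C. BacTiter-Glo luminescence measures growth, so protective compounds score as activators.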
# Abeta yeast res: A-beta toxicity reversal in yeast. actives 0.063% (n = 410,000). AID 1347071. yeast expressing A-beta42, growth rescue, OD600, 48 h; response scale: 0% DMSO, 100% iron-clioquinol control. Potency, µM (doses to about 46.1 µM), actives largely listed as activators; further: nearly all actives have a fitted effect of over 55% in size
#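 Growth rescue measured by 600 nm absorbance after 48 h yeast culture at 30 C with compound. Values normalized between DMSO and an equimolar ferric chloride plus clioquinol control.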
# aSyn yeast inh: alpha-synuclein toxicity inhibition in yeast; Yeast expressing alpha-synuclein, growth rescue, BacTiter-Glo, 24 h; Potency, µM (titrated, usually from 46.1 µM), for inactives: top-dose growth rescue (activation), most hits filed as activators; actives 0.14% (n = 370,000); further: % of control where 0% means no effect; nearly all actives have a fitted effect of over 65% in size
#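 Galactose-induced alpha-syn yeast (OD600=0.02, raffinose-pregrown) + pinned cpd, 24 hr, 30 deg C; growth by BacTiter-Glo luminescence. Growth restoration scores as activation.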
# FUS yeast rescue: suppressors of FUS proteinopathy in yeast | S. cerevisiae FUS-expressing, growth rescue, OD600, 24 h | Potency, µM (doses to about 76.6 µM), actives largely listed as activators | actives 0.24% (n = 390,000) | AID 1347120;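 further: plate controls were DMSO vehicle for no effect and reference control for full effect; nearly all actives have a fitted effect of over 55% in size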
#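 Absorbance at 600 nm, taken 24hr after compound addition, measured rescue of FUS-yeast growth at 30C. Induction used 2% galactose with seeding at OD 0.005. Controls: CP55940 from 92uM final, DMSO only.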
# Numbers without * were called inactive; i = inactive; ? = inconclusive; . = not tested or not shown; [ ] = dose if it differs, or a comment. The call rests on the fitted dose curve; in most records, active means well fitted curve in the direction sought with a large enough effect; inconclusive means small, poorly fitted or top-dose-only effect, or another doubt; inactive means no such curve, though single readings can be large; an effect the other way counts as inactive or inconclusive. Potency means the concentration at half of the fitted maximal effect.
SMILES,TDP43 rescue,Abeta yeast res,aSyn yeast inh,FUS yeast rescue
CCOc1ccccc1C(=O)NC(C(=O)OCC(=O)Nc1nnc(-c2ccccc2)o1)C(C)C (stereo unspecified),?,i,?,?
COc1ccc(OC)c(NC(=O)N2CCN(S(=O)(=O)c3ccc4c(ccn4C)c3)CC2)c1,19%,i,?,?
O=C(c1ccc(Sc2cccc(Cl)c2)c([N+](=O)[O-])c1)N1CCN(c2ccccn2)CC1,22µM*,5µM*,?,i
C=C1C(=O)O[C@@H]2C[C@@H](C)[C@@H]3C=CC(=O)[C@@]3(C)[C@@H](OC(C)=O)[C@H]12,-1%,i,1%,i
O=C(COC(=O)/C=C/c1ccc(Cl)c(Cl)c1)NC1CCCC1,10µM*,i,-13%[1.84 µM],i
COC1=C(Nc2ccc(OC)cc2)C(=O)C(OC)=C(Nc2ccc(OC)cc2)C1=O,21%,i,-1%,i
CCOC(=O)C1CCN(C(=O)Cc2c(F)cccc2Cl)CC1,9%,i,7%,i
CC1CC1c1ccc(/C=C(\C#N)C(=O)Nc2ccc(Cl)cc2)o1 (stereo unspecified),24%,i,-15%,.
Cc1ccc(NCc2cccn2-c2nnc(N3CCCCCC3)s2)cc1,30%,i,1%,i
O/N=C/c1ccc(OCc2ccccc2F)c(Cl)c1,?,i,0%,i
COC(=O)[C@]12C[C@H](CC(=O)NCCC(C)C)C(=O)N(Cc3cccc4ccccc34)C1=C[C@H](C(C)(C)C)O[C@@H]2C,.,.,.,22µM*
Cc1ccccc1NC(=O)c1c(Cl)nc(C)c(Cl)c1C,19%,i,0%,i
COc1ccc(NC(=O)CSc2c3c(nc4ccc(Cl)cc24)CCCC3)cc1Cl,11µM*,i,.,i
O=C(COc1ccc(C(=O)c2ccc(F)cc2)cc1)NCc1ccc(F)cc1,20µM*,i,7%,.
COc1ccc(CNC(=O)c2cc3sccc3n2C)cc1,35µM*,i,.,i
Cc1ccccc1NC(=O)c1nc(S(C)(=O)=O)ncc1Cl,10µM*,i,18%,i
O=C(O)c1ccc(CSc2nnc(-c3ccc(Cl)cc3)o2)cc1,17%,i,-1%,i
COc1cccc(C(O)c2nc(/C=C/c3ccccc3)cs2)c1 (stereo unspecified),22µM*,i,?,i
CN=C1S/C(=C\c2ccc(Cl)cc2)C(=O)N1C,11%,i,2%,i
CO[C@@H]1CN(C)C(=O)c2cc(NC(=O)NC3CCCCC3)ccc2OC[C@@H](C)N(CCc2ccccc2)C[C@H]1C,18%,i,0%,i
C#CCOCCOCCOCCNc1nc(N2CCN(C(=O)CCCCCCCCCCNC(=O)[C@H]([C@@H](C)CC)n3cc(CCCCCN)nn3)CC2)nc(N2CCN(C(=O)CCCCCCCCCCNC(=O)[C@@H]([C@H](C)O)n3cc(C)nn3)CC2)n1,?,i,-53%,13µM*
CCCCc1cc(=O)oc2cc(OCC(=O)N3CCC(C(N)=O)CC3)ccc12,9%,i,3%,i
COc1cccc(N=CC=C2OC(C)(C)C(C)(C)O2)c1,-24%[9.22 µM],i,0%,i
COCc1cccc(-c2csc(C(C)(O)c3cccc(F)c3)n2)c1 (stereo unspecified),35µM*,i,-6%,i
CN(C)c1ccc(C2=NOC(CN3C(=O)c4ccccc4S3(=O)=O)C2)cc1 (stereo unspecified),12%,i,-6%,i
SMILES,TDP43 rescue,Abeta yeast res,aSyn yeast inh,FUS yeast rescue
CC(=O)Nc1cc(C(F)(F)F)ccc1OCCOc1ccccc1,13µM*,i,-3%,i
Cc1c([C@H]2[C@@H](CC#N)C2(C)C)c2ccccc2n1C,16%,i,4%,i
COC(=O)/C(C#N)=C(/Nc1ccc(F)c(Cl)c1)C(F)(F)F,-19%,i,1%,i
C=C1CC2C(CCC3(C)C2CCC3(O)C(C)=O)C2(C)CCC(=O)C=C12 (stereo unspecified),2%,i,5%,i
COc1cccc(-c2csc(N3CCN(C(=O)Nc4ccc(Cl)cc4)CC3)n2)c1,11µM*,i,-24%,i
Cc1nn(-c2ccccc2)c(C)c1/C=C/C(=O)OCC(=O)Nc1ccc(S(N)(=O)=O)cc1,7%,i,-6%,i
CCN=c1scc(-c2ccco2)n1/N=C/c1ccc(O)cc1,18µM*,i,2%,?
COc1ccc2ccn(S(=O)(=O)c3ccccc3)c2c1,20µM*,i,0%,i
S=C(Nc1ccc2nsnc2c1)NC1CCCCC1,13µM*,i,-13%,.
Cc1cnc(C=NNC(N)=S)c2cccc(N)c12,6%,i,-22%,.
C[C@H]1[C@H](c2ccccc2)C[C@@H](C(=O)O)C1(C)C,14µM*,i,-5%,i
CN(Cc1ccccc1)C(=O)CCn1c(=O)oc2ccccc21,15%,i,9%,i
COC1=C(OC)C(=O)c2ccccc2C1=O,.,.,10%,.
CCc1ccc(NC(=O)c2noc3c2CCCCC3)cc1,-4%,i,0%,i
Oc1ccc2ccccc2c1CNc1ccc(Br)cn1,20µM*,i,1%,i
CCc1nc2nc(C)cc(Nc3cccc(C)c3C)n2n1,28%,i,.,i
O=c1cnnc(N/N=C/c2cccs2)[nH]1,13%,.,0%,i
Cc1cccc(N2CCN(C(=O)CCN3C(=O)C4C5C=CC(C5)C4C3=O)CC2C)c1 (stereo unspecified),-1%,i,1%,i
Cc1cc(C)c2cc(CN(CCN3CCCC3)C(=O)Nc3ccc(F)cc3)c(=O)[nH]c2c1,3%,i,-2%,?
CSc1ccc(/C=C/C(=O)OCC(=O)NC2CCCC2)cc1,20µM*,i,-1%,i
Cc1ccc(F)cc1NS(=O)(=O)c1ccc(Cl)s1,35µM*,i,13%[1.84 µM],i
O=C(CSc1nnc(-c2ccc(F)cc2)o1)N1CCCc2ccccc21,20µM*,i,.,i
COc1cccc(CNC(=O)c2ccc3oc(=O)n(Cc4ccccc4)c3c2)c1,25µM*,?,.,i
Cc1nn(CC(=O)NCc2ccccc2Cl)c(=O)c2nn(-c3ccccc3)c(C)c12,17%,i,.,i
